Measurements published in PubChem BioAssay (NCI).
This is part of a sample that, as a whole, favours compounds with a hit. Of some 83,000 tested, about 20% had one in any assay.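 Single-dose data. Exposure time 48 hours. Values below 10 considered active.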 Values without a mark were called inactive. Active and inactive are the calls of the source.

System: HL-60(TB) leukemia
Assay: NCI-60 one-dose screen, 48 h (100 = growth as untreated, 0 = no growth, -100 = all killed)
Details: 10 µM unless noted

Structure (SMILES)	growth
CCOC(=O)c1c(NC(=O)c2cccc(C(F)(F)F)c2)sc2c(CN3CCN(C)CC3)c(O)ccc12	-31% (active)
O=C(CSc1nc2sc3c(c2c(=O)n1-c1ccc(Cl)cc1)CCCC3)NNC(=O)Nc1cccc(C(F)(F)F)c1	2.24% (active)
CNC(=O)c1cc(N2CCc3cc(NC(=O)Nc4ccc(Cl)c(C(F)(F)F)c4)ccc32)ccn1	50.3%
O=C1NC(=C(Cl)Cl)/C(=N/S(=O)(=O)N2CCCCC2CC2(C(F)(F)F)N=N2)N1 (stereo unspecified)	1.49% (active)
CN1C(=O)N(C)C2C1NN=c1s/c(=C\c3ccccn3)c(=O)n12 (stereo unspecified)	101%
CCOC(=O)c1c(Nc2ccccc2)nn2c(-c3cccs3)ccnc12	74.9%
CC(C)(C)n1nnnc1C(Nc1cccc2c1OCO2)c1cc2cccc3ccc4cccc1c4c32 (stereo unspecified)	85.2%
c1ccc(CNc2ncnc3ccc(-c4cnc5[nH]ncc5c4)cc23)cc1	63.8%
Oc1ccc(CSc2nnc(-c3ccc(Cl)cc3)o2)c2cccnc12	12.6%
COc1cc(OC)c(C2SCC(=O)N2Nc2ncnc3ccccc23)cc1OC (stereo unspecified)	103%
Nc1nc(N)c2c(n1)NC(c1ccc(F)cc1)CC(c1ccc(Nc3nc(NCCO)nc(Nc4ccc(Cl)cc4)n3)cc1)=N2 (stereo unspecified)	-11.4% (active)
COc1cccc2c1C=CC1(O2)Oc2cccc(OC)c2C=C1C (stereo unspecified)	0.839% (active)
COc1ccc(-c2nc3cccc(O)c3c(=O)n2Cc2ccccc2)cc1COc1ccc(NC(C)=O)cc1	45.4% [3 µM]
COc1ccc(-c2nn(-c3ccc(S(C)(=O)=O)cc3)cc2/C=N/O)cc1	103%
O=C(COc1ccc(/C=C2\C(=O)Nc3ccc(Cl)cc32)cc1)Nc1ccc(Cl)cc1	57.6%
Fc1ccc2nc(-c3cnn4cccnc34)sc2c1	96.7%
